Experimental data as given in PubChem BioAssay (NCATS).
Where “and” joins values, the source holds several entries; their conditions need not be identical. Equal entries are not always repeated. Inconclusive results are not listed. Calls of active or inactive are those of the source. Calls follow the shape of the dose curve; as a rule, active = well fitted curve in the direction sought with a large enough effect; inconclusive = small, poorly fitted or top-dose-only effect, or another doubt; inactive = no such curve, though single readings can be large; an effect the other way counts as inactive or inconclusive.

Assays:
[1] = Cellular Toxicity (caspase-3) BJ (AID 658); conditions: BJ fibroblasts, luminescence; Potency: caspase-3 activation; series mostly up to 91.7 µM;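 also: cells exposed to compound for 16 hours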
Outline: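 BJ human foreskin fibroblasts, 1000 cells/well, treated 16 hours at 37 °C in complete medium; caspase 3/7 activity by Caspase-Glo luminescence after 1 hr at room temperature. Normalized to DMSO and 10 uM staurosporine; AC50 from Hill fits.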

[2] = Cellular Toxicity (caspase-3) MRC-5 (AID 659); conditions: MRC-5 cells, luminescence, normalized: DMSO 0%, 10 µM staurosporine 100%; series mostly up to 91.7 µM
Outline: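 MRC-5 human normal lung fibroblasts, 1500 cells/well, treated 16 h at 37 °C in complete medium. Caspase 3/7 measured by Caspase-Glo luminescence after 1 h at room temperature. Normalized to DMSO and 10 uM staurosporine; AC50 from Hill fit.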

[3] = Cellular Toxicity (caspase-3) Mesangial (AID 660); conditions: mesangial cells, normalized: DMSO 0%, 100 µM tamoxifen 100%; series mostly up to 91.7 µM;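 also: combined caspase 3 and 7 activity read by Caspase-Glo luminescence; cells exposed to compound for 16 h before the caspase read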
Outline: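 Concentration-response qHTS: compound-induced rise in caspase 3/7 luminescence in human mesangial cells after 16 h, normalized to DMSO and 100 uM tamoxifen controls.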

[4] = Cellular Toxicity (caspase-3) SK-N-SH (AID 661); conditions: SK-N-SH caspase-3 activation, qHTS, DMSO as zero, staurosporine as full; series mostly up to 91.7 µM;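 also: cells exposed to compound for 16 hours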
Outline: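 Caspase 3/7 activation is measured as a luminescence increase from aminoluciferin released by substrate cleavage in SK-N-SH cells after 16 hr compound treatment; values are AC50 from concentration-response curves.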

[5] = Cellular Toxicity (caspase-3) Hek293 (AID 664); conditions: HEK293 caspase-3 activation, DMSO = 0%, 100 µM tamoxifen = 100%; at 92.2 µM (top of the series);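 also: cells exposed to compound for 16 h at 37 °C before readout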
Outline: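 Activation of caspase-3/7 is measured as increased luminescence from cleaved peptide-aminoluciferin substrate in HEK293 cells treated 16 hours at 37 °C. AC50 values come from Hill-equation fits of concentration-response data.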

[6] = Cellular Toxicity (caspase-3) N2a (AID 665); conditions: N2a cells, luminescence, normalized: DMSO 0%, 10 µM staurosporine 100%; series mostly up to 92.2 µM;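 also: compound exposure lasted 16 h at 37 °C before readout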
Outline: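 Plated mouse neuroblastoma N2a cells received titrated compounds for 16 h in complete medium. Caspase activity was then detected with a peptide-aminoluciferin luminescent reagent.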

[7] = Cellular Toxicity (caspase-3) NIH 3T3 (AID 666); conditions: NIH 3T3 caspase-3 activation, apoptosis/toxicity, 0% DMSO, 100% is 100 µM tamoxifen; series mostly up to 92.2 µM;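 also: 0% = DMSO basal and 100% = 100 µM tamoxifen stimulation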
Outline: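 Concentration-response qHTS in NIH 3T3 mouse fibroblasts scores caspase-3/7 activation as rising luminescence after 16 hr compound exposure. Signals are scaled between DMSO-only and 100 uM tamoxifen.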

[8] = Cellular Toxicity (caspase-3) Renal Proximal Tubule (AID 667); conditions: renal proximal tubule cells, primary cells freshly taken from rat; Potency: caspase-3 activation; series mostly up to 91.7 µM;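 also: cells exposed to compound for 16 hours at 37 °C before detection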
Outline: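 Caspase-Glo 3/7 read-out, rat primary kidney proximal tubule cells. Compound exposure 16 h, 37 °C; detection after 1 h at RT. Activity scaled to DMSO and 10 uM staurosporine.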

[9] = target: Cytochrome P450 2C9 (Homo sapiens) (UniProt P11712); test: qHTS Assay for Inhibitors and Substrates of Cytochrome P450 2C9 (AID 883); conditions: recombinant CYP2C9, luciferin-H luminescence, 60 min; series mostly up to 11.4 µM; also: % is scaled to controls: 0 for no effect and ±100 for the full control effect; nearly all actives have a fitted effect of over 60% in size
Sequence of Cytochrome P450 2C9 (Homo sapiens) (P11712 whole entry, looked up): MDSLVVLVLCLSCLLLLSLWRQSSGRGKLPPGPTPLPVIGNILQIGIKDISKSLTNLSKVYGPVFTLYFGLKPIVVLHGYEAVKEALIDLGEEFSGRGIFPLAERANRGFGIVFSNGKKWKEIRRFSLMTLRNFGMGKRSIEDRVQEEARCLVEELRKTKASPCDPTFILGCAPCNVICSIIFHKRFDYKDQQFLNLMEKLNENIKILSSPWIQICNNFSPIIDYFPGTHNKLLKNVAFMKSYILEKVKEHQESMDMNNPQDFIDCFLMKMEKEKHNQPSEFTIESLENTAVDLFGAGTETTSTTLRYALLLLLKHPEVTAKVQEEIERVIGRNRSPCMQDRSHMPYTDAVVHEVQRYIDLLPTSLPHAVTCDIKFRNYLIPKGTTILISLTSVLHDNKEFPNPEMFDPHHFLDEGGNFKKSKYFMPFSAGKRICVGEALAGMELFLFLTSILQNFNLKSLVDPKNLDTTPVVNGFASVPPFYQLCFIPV
Outline: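 10nM CYP2C9 + 100uM Luciferin-H (=KM), 25mM KPO4; cpd 10 min 37C; NADPH regen, 60 min 37C; stop/detect with P450 Glo-Buffer 20 min; luminescence. Norm. to 57uM sulphaphenazole as full inhibition.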

[10] = target: Cytochrome P450 3A4 (Homo sapiens) (UniProt P08684); test: qHTS Assay for Inhibitors and Substrates of Cytochrome P450 3A4 (AID 884); conditions: recombinant CYP3A4, Luciferin-PPXE luminescence; series mostly up to 57.1 µM; also: potency is read from the fitted curve at half-maximal effect; nearly all actives have a fitted effect of over 50% in size
Sequence of Cytochrome P450 3A4 (Homo sapiens) (P08684 whole entry, looked up): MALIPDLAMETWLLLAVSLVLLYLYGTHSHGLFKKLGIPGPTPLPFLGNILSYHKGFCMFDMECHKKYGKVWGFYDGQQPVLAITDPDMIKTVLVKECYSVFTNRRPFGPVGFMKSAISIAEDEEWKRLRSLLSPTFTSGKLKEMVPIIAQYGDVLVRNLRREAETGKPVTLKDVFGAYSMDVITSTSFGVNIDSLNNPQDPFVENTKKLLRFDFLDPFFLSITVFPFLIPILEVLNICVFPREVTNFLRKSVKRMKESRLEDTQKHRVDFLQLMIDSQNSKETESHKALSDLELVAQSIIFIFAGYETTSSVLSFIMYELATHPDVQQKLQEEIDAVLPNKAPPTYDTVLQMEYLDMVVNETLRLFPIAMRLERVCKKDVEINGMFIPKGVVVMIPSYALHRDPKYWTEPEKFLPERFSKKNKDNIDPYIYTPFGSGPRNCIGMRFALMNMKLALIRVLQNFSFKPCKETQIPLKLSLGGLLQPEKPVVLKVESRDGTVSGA
Outline: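 20 nM human CYP3A4 with 25 uM Luciferin-PPXE (at KM) in 200 mM KPO4, preincubated 10 min with compound; NADPH regeneration started a 60 min RT reaction. Luciferin detected by luminescence, normalized to 57 uM ketoconazole as full inhibition.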

[11] = target: Cytochrome P450 2D6 (Homo sapiens) (UniProt P10635); test: qHTS Assay for Inhibitors and Substrates of Cytochrome P450 2D6 (AID 891); conditions: recombinant CYP2D6, luciferin-ME EGE luminescence; series mostly up to 11.4 µM; also: potency is read from the fitted curve at half-maximal effect; nearly all actives have a fitted effect of over 60% in size
Sequence of Cytochrome P450 2D6 (Homo sapiens) (P10635 whole entry, looked up): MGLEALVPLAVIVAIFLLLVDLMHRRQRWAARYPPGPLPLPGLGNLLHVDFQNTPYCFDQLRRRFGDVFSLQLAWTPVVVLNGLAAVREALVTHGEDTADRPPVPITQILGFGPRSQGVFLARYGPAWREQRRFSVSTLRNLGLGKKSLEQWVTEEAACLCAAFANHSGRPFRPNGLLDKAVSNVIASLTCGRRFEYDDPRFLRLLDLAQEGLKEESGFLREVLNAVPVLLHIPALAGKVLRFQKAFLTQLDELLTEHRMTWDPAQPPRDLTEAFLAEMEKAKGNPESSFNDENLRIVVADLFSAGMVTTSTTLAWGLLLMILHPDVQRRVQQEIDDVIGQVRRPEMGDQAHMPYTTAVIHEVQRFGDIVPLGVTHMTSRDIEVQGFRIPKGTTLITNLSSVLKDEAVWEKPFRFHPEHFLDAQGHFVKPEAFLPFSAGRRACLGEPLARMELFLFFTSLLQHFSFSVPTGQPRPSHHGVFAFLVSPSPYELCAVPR
Outline: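 Human CYP2D6 (5 nM) with 30 uM Luciferin-ME EGE (at Km) in 100 mM KPO4, compound preincubated 10 min, then NADPH regeneration system for 60 min at room temperature. Luciferin read by luminescence; normalized to 1.43 uM quinidine.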

[12] = MultiTox-Fluor Cytotoxicity Assay - LYMP1-001 - Dead Cells (AID 946); conditions: LYMP1-001 lymphoblastoid cells, dead-cell protease fluorescence; series mostly up to 92.2 µM
Outline: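 Seed 2500 LYMP1-001 cells/well, incubate 5 hr at 37 C; add compound, 16 hr at 37 C; add MultiTox-Fluor reagent, 60 min RT; read dead-cell fluorescence Ex/Em=485/520. Normalize to DMSO and 15 uM tetraoctylammonium bromide.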

[13] = MultiTox-Fluor Cytotoxicity Assay - LYMP1-001 - Live Cells (AID 947); conditions: LYMP1-001 lymphoblastoid cells, live-cell protease fluorescence viability; series mostly up to 92.2 µM; also: potency is read from the fitted curve at half-maximal effect
[14] = Cell Viability - LYMP1-002 - Assay at 16 hr (AID 948); conditions: LYMP1-002 lymphoblastoid cell viability; series mostly up to 92.2 µM; also: potency is read from the fitted curve at half-maximal effect
Outline: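 In this qHTS, lymphoblastoid LYMP1-002 cells (human) receive compounds for 16 hr at 37 C. Viability is taken from CellTiter-Glo ATP luminescence, and AC50 derives from standard Hill fits.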

[15] = MultiTox-Fluor Cytotoxicity Assay - LYMP1-002 - Dead Cells (AID 960); conditions: LYMP1-002 lymphoblastoid cells, dead-cell protease fluorescence; series mostly up to 46.1 µM; also: nearly all actives have a fitted effect of over 60% in size
Outline: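 Acute cytotoxicity in a human lymphoblastoid line is scored as rising dead-cell protease signal after 16 hr exposure at 37 C, measured fluorometrically (485/520).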

[16] = MultiTox-Fluor Cytotoxicity Assay - LYMP1-003 - Dead Cells (AID 961); conditions: LYMP1-003 lymphoblastoid cells, dead-cell protease fluorescence; series mostly up to 92.2 µM; also: nearly all actives have a fitted effect of over 70% in size
Outline: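 LYMP1-003 lymphoblastoid, 2500 cells/well, 5 hr settle then 16 hr cpd at 37 C; MultiTox-Fluor reagent 60 min RT; Ex/Em 485/520 dead-cell signal; norm. DMSO = 0%, 15 uM tetraoctylammonium bromide = 100%; Hill AC50.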

[17] = Cell Viability - LYMP1-003 - Assay at 24 hr (AID 963); conditions: LYMP1-003 lymphoblastoid cell viability; series mostly up to 92.2 µM; also: potency is read from the fitted curve at half-maximal effect
Outline: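 Acute toxicity in LYMP1-003 lymphoblastoid cells: 24 hr compound treatment at 37 C, ATP measured with CellTiter-Glo after 30 min at room temperature. AC50 derived by fitting the Hill equation to qHTS titrations.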

[18] = Cell Viability - LYMP1-003 - Assay at 40 hr (AID 964); conditions: LYMP1-003 lymphoblastoid viability; series mostly up to 92.2 µM; also: potency is read from the fitted curve at half-maximal effect; nearly all actives have a fitted effect of over 60% in size
Outline: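 This qHTS cytotoxicity screen treats human lymphoblastoid cells (LYMP1-003) with compounds for 40 hr and quantifies cellular ATP via luciferase luminescence.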

N=C1C=CC(=C(c2ccc(N)cc2)c2ccc(N)cc2)C=C1
inactive: Potency [1] | outcome [2] | outcome [3] | outcome [4] | caspase-3 activation [5] -1.95% | outcome [6] | outcome [7] | Potency [8] | Potency [9] | Potency [12] | Potency [15] | Potency [16]
active: Potency [10] 12.6 µM and 3.16 µM | Potency [11] 1.58 µM | Potency [13] 15.8 µM | Potency [14] 25.1 µM | Potency [17] 15.8 µM | Potency [18] 12.6 µM
